{"source": "PubChem BioAssay AID686979", "about": "(National Center for Advancing Translational Sciences (NCATS), 2013)", "note": "Among all 420,000 compounds or so, about 50,000 (12%) were called active. Another 26% or so got no clear call; they are omitted. The call rests on the fitted dose curve; in most records, active means well fitted inhibition curve with a large enough effect; inconclusive means small, poorly fitted or top-dose-only effect; inactive means flat fitted curve, though single readings scatter. The list comes from a sample in which actives are over-represented; it also holds similar structures and randomly drawn compounds. Entries that show only a call come without a potency. Where a SMILES comes first, the peptide text is derived from it. [ ]: non-standard residue; d: D form. The star is where a group is joined. PhAc = O=C(Cc1ccccc1)*", "data": [{"assay": "qHTS for Inhibitors of human tyrosyl-DNA phosphodiesterase 1 (TDP1): qHTS in cells in presence of CPT; further: nearly all actives have a fitted effect of over 55% in size; further: potency means the concentration at half of the fitted maximal effect", "settings": "chicken DT40 Tdp1-/-;hTDP1 cells + 20 nM CPT, ATP luminescence, 48 h; series mostly up to 46.2 µM", "outline": "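Cell growth measured by CellTiter-Glo luminescence after a minimum 48 h, 37 C compound exposure with 20 nM CPT in Tdp1-knockout DT40 cells stably expressing hTDP1, seeded 400/well; qHTS titration format.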", "values": [{"smiles": "CCN1C(=O)c2ccccc2Sc2ccc(NC(=O)Cc3ccc(OC)cc3)cc21", "Potency": "inactive"}, {"smiles": "Cc1ccc(Cc2c(-c3ccco3)nc3ccc(Cl)cn23)cc1", "Potency": "8.2 µM (active)"}, {"smiles": "CCOC(=O)c1c(NC(=O)/C=C/c2ccc(OC)cc2)sc2c1CCC(C)C2", "note": "(stereo unspecified)", "Potency": "inactive"}, {"smiles": "CCOC(=O)c1c(NC(=S)Nc2ccccc2)sc2c1CCN(C)C2", "Potency": "inactive"}, {"smiles": "CCc1ccc(N(CC(=O)Nc2sc3c(c2C(=O)OC)CCCC3)S(C)(=O)=O)cc1", "Potency": "23.1 µM (active)"}, {"smiles": "COCCNS(=O)(=O)c1cc(-c2nn3c(C)nnc3c3ccccc23)ccc1C", "Potency": "inactive"}, {"smiles": "Cc1cc(F)ccc1S(=O)(=O)Nc1ccc(C(=O)N(C)Cc2ccco2)cc1", "Potency": "inactive"}, {"smiles": "CCN(CC)C(=O)[C@H]1C[C@H](CC(=O)NCC23CC4CC(CC(C4)C2)C3)C(=O)N2CCc3c([nH]c4cc(CCC(=O)N(C)C)ccc34)[C@]12C", "Potency": "20.6 µM (active)"}, {"smiles": "O=C(CCCCCN1C(=O)c2cccc3cccc(c23)C1=O)NCc1ccco1", "Potency": "inactive"}, {"smiles": "COCCN1Cc2cccc(C(=O)Nc3ccccc3OC)c2C1=O", "Potency": "inactive"}, {"smiles": "CCOc1ccc(N(Cc2ccccc2)C(=O)c2nc(SCC)ncc2Cl)cc1", "Potency": "29.1 µM (active)"}, {"smiles": "CC1CC(C)CN(CCC(=O)Nc2ccc3c(c2)CCC3)C1", "note": "(stereo unspecified)", "Potency": "inactive"}, {"smiles": "Cc1ccc(S(=O)(=O)Nc2ccccc2CNc2c(C)n(C)n(-c3ccccc3)c2=O)cc1", "Potency": "inactive"}, {"smiles": "CC(C)[C@H]1CC[C@@H](C)C[C@H]1O", "Potency": "inactive"}, {"smiles": "Cc1coc(C)c1C(=O)CC1(O)C(=O)N(C)c2ccc(Cl)cc21", "note": "(stereo unspecified)", "Potency": "inactive"}, {"smiles": "Cc1ccc(S(=O)(=O)N2CCN(C)CC2)cc1", "Potency": "inactive"}, {"smiles": "Cc1ccc(S(=O)(=O)N2CCCCC2)cc1C(=O)N1CCN(CCO)CC1", "Potency": "inactive"}, {"smiles": "Cc1ccnc(NC(=O)CCCOc2ccccc2)c1", "Potency": "inactive"}, {"smiles": "O=C1CSc2ccc(C(=O)NCc3ccccn3)cc2N1", "Potency": "inactive"}, {"smiles": "COc1ccccc1NC(=O)c1cc(Cl)nc2ccccc12", "Potency": "inactive"}, {"smiles": "O=C(COC(=O)c1ccccn1)Nc1cccc2ccccc12", "Potency": "inactive"}, {"smiles": "CCOc1ccc(S(=O)(=O)Nc2nc3cc(OC)ccc3s2)cc1", "Potency": "inactive"}, {"smiles": "C#CCOCCOCCOCCNc1nc(N2CCN(C(=O)Cn3cc(CCO)nn3)CC2)nc(N2CCN(C(=O)Cn3cc(CCCN=C(N)N)nn3)CC2)n1", "Potency": "inactive"}, {"smiles": "CC(C)C[C@@H](NC(=O)[C@H]1CCCN1C(=O)Cc1ccccc1)C(N)=O", "note": "(PhAc-[dP]-[dL]-NH2)", "Potency": "inactive"}, {"smiles": "O=C(c1ccc(Cl)c(Cl)c1)N1CCCC1", "Potency": "inactive"}, {"smiles": "COc1ccc(CCNC(=O)C2CCN(c3nn4c(=O)cc(C)nc4s3)CC2)cc1OC", "Potency": "inactive"}, {"smiles": "CC(CCn1cccn1)NC(=O)CCc1nnc(CCc2ccccc2)o1", "note": "(stereo unspecified)", "Potency": "inactive"}, {"smiles": "COC(=O)c1sccc1NC(=O)c1cc(OC)c(OC)c(OC)c1", "Potency": "inactive"}, {"smiles": "COc1ccc(OC)c(Nc2nc3ccccc3n3cnnc23)c1", "Potency": "4.11 µM (active)"}, {"smiles": "O=c1c(-c2cccc(Cl)c2)c[nH]n1-c1ccccc1", "Potency": "inactive"}, {"smiles": "COc1ccc(C(C(=O)NCC2CCCO2)N(C(=O)Cn2nnc3ccccc32)c2ccc(NC(C)=O)cc2)cc1OC", "note": "(stereo unspecified)", "Potency": "inactive"}]}]}
